Among the data in PMC7862700, “An all-to-all approach to the identification of sequence-specific readers for epigenetic DNA modifications on cytosine” are binding signal values, retold here.

Common to all, as to assay: DAPPL (digital affinity profiling via proximity ligation, sequencing); 10 mM Tris-HCl pH 7.5, 50 mM NaCl, 1 mM DTT, 4% glycerol, room temperature, 30 min; GST-TFs on glutathione beads, 16-mer random dsDNA library, 0.1% formaldehyde crosslink after washing; high values mean tight binding
Assay [1] deals with T1, FEV (Homo sapiens, UniProt Q99581 1-238).
T1 sequence: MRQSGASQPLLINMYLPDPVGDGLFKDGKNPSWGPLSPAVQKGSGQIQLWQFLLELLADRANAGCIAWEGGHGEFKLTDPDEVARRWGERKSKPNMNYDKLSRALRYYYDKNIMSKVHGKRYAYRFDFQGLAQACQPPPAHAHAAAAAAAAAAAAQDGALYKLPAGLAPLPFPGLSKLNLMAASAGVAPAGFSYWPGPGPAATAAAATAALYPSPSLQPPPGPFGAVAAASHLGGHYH
Particulars: protein: recombinant; tags: N-terminal GST; dsDNA, one strand shown. The procedure, abridged:
(§1)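 Sequencing on an Illumina NextSeq500 followed washing, crosslinking with 0.1% formaldehyde, proximity ligation (BsaI/T4 ligase, 1 h, 37 °C) and PCR amplification of pools that had been incubated for 30 min at room temperature with 200 nmole of a random double-stranded 16-mer DNA library in Tris/NaCl/DTT/glycerol buffer. Each pool held DNA-barcoded human transcription factors, expressed in yeast as GST fusions and captured on glutathione beads, plus a tag-only sample. Binding signal is a hexamer's read frequency for a factor divided by its frequency in the tag-only sample.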

The target of assay [2] is ETV5 (Homo sapiens, UniProt P41161 1-510). Conditions: protein: recombinant; tags: N-terminal GST; dsDNA, one strand shown. The procedure, abridged:
as §1

Assay [3] deals with HSF1 (Homo sapiens, UniProt Q00613 1-529). Conditions: protein: recombinant; tags: N-terminal GST; chain copies: 3; dsDNA, one strand shown. The procedure, abridged: as §1
HSF1, sequence (Q00613 whole entry): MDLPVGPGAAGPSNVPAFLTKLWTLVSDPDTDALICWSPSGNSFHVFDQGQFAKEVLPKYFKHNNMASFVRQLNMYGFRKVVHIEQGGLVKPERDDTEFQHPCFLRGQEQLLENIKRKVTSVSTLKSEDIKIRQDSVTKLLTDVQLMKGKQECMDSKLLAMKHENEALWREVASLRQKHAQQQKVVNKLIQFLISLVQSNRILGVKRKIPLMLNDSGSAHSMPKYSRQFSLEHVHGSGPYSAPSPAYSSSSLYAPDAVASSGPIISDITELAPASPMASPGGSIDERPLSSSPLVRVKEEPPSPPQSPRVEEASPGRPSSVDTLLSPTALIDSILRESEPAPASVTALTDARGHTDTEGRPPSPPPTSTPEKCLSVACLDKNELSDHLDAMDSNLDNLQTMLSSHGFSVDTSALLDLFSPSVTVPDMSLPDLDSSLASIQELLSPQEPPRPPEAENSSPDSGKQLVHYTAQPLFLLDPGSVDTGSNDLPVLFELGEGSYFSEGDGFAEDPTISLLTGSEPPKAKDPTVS
For assay [4], the target named is T2, SPIC (Homo sapiens, UniProt Q8N5J4 1-248).
T2 sequence: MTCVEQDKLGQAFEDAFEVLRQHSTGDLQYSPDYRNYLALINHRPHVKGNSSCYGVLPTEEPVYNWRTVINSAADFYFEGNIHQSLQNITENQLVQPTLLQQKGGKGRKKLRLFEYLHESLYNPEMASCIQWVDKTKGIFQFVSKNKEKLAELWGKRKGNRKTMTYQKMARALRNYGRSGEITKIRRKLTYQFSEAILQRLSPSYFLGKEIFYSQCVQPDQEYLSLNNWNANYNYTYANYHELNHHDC
Conditions: protein: recombinant; tags: N-terminal GST; dsDNA, one strand shown. The procedure, abridged: as §1

Assay [5] has as its target ELF4 (Homo sapiens, UniProt Q99607 1-663). Particulars: protein: recombinant; tags: N-terminal GST; dsDNA, one strand shown. The procedure, abridged:
as §1

Assay [6] has as its target T3, ELK4 (Homo sapiens, UniProt P28324-2 1-405).
T3 sequence: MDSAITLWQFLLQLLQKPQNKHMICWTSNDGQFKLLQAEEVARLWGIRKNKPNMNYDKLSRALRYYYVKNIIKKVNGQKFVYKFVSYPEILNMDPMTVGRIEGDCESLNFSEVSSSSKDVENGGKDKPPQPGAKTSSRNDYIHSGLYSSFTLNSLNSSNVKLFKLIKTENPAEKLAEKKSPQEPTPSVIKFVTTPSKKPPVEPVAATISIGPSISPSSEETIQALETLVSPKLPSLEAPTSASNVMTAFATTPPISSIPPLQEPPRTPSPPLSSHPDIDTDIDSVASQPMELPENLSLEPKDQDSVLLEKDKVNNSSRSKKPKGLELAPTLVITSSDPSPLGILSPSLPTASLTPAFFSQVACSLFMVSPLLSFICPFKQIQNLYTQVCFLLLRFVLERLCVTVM
Conditions: protein: recombinant; tags: N-terminal GST; dsDNA, one strand shown. The procedure, abridged:
as §1

The target of assay [7] is T4, ETV2 (Homo sapiens, UniProt O00321 1-342).
T4 sequence: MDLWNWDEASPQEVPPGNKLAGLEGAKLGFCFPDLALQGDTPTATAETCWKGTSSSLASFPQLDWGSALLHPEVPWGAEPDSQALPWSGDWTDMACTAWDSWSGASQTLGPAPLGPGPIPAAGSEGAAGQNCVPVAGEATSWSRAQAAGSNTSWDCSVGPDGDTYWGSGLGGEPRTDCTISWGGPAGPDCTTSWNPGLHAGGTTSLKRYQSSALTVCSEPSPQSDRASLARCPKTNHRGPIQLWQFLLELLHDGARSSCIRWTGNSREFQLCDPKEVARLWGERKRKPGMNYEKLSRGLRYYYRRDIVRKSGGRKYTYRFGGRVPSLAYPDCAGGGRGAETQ
Conditions: protein: recombinant; tags: N-terminal GST; dsDNA, one strand shown. The procedure, abridged: as §1

Assay [8] deals with T5, ELF3 (Homo sapiens, UniProt P78545 1-371).
T5 sequence: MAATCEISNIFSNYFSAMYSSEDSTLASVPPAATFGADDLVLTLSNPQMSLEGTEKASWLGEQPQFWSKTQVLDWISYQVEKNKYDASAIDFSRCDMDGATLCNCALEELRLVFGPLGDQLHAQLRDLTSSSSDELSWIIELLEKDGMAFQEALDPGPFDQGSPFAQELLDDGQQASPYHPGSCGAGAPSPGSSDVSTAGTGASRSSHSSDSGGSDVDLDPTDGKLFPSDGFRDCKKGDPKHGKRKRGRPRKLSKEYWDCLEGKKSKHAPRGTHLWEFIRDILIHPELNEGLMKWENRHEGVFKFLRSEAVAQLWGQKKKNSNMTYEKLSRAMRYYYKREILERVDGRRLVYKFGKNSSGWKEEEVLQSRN
Conditions: protein: recombinant; tags: N-terminal GST; dsDNA, one strand shown. The procedure, abridged: as §1

For assay [9], the target named is CRX (Homo sapiens, UniProt O43186 1-299). Particulars: protein: recombinant; tags: N-terminal GST; dsDNA, one strand shown. The procedure, abridged:
as §1

Assay [10] has as its target ETV1 (Homo sapiens, UniProt P50549 1-477). Particulars: protein: recombinant; tags: N-terminal GST; dsDNA, one strand shown. The procedure, abridged: as §1
Assay [11] deals with T6, ERF (Homo sapiens, UniProt P50548 1-548).
T6 sequence: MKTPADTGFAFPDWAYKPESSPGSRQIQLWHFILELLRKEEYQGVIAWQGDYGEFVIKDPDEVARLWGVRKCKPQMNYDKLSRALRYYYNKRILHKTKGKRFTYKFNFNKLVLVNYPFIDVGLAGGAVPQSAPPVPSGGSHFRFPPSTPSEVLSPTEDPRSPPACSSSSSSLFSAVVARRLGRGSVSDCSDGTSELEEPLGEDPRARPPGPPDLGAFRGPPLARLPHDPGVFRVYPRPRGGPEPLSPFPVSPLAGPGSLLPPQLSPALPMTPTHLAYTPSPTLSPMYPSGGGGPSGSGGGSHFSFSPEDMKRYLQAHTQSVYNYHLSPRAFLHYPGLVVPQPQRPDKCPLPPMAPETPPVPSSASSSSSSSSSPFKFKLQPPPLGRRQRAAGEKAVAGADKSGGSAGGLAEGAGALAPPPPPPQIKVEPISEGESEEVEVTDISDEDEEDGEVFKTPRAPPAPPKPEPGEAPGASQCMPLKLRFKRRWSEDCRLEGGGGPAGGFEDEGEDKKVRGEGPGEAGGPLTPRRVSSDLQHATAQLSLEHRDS
Particulars: protein: recombinant; tags: N-terminal GST; dsDNA, one strand shown. The procedure, abridged: as §1

Assay [12] deals with T7, ETV3L (Homo sapiens, UniProt Q6ZN32 1-361).
T7 sequence: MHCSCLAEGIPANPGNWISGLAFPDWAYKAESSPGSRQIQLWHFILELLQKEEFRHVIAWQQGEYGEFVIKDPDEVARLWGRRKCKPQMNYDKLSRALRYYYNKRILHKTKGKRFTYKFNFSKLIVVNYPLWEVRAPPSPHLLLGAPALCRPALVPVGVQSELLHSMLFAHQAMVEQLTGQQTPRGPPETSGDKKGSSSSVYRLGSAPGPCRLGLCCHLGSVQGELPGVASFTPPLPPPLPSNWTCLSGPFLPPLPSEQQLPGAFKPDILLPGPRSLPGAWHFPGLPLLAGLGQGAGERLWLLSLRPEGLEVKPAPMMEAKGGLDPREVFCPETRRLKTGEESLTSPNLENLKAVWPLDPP
Particulars: protein: recombinant; tags: N-terminal GST; dsDNA, one strand shown. The procedure, abridged: as §1

For assay [13], the target named is T8, ETS2 (Homo sapiens, UniProt P15036 1-469).
T8 sequence: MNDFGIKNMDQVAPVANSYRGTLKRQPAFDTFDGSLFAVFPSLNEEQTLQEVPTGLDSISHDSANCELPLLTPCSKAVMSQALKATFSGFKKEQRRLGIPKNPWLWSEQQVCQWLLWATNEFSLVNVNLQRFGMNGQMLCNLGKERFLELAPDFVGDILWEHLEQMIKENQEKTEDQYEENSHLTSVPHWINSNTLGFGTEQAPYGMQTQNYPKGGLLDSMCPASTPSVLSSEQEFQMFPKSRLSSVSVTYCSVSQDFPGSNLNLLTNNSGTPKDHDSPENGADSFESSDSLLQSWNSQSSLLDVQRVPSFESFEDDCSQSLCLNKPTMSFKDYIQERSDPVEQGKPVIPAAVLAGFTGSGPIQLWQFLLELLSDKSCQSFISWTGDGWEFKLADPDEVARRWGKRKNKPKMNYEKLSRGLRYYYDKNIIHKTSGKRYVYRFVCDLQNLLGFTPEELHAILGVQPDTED
Conditions: protein: recombinant; tags: N-terminal GST; dsDNA, one strand shown. The procedure, abridged: as §1

In assay [14] the target is T9, SPDEF (Homo sapiens, UniProt O95238 1-335).
T9 sequence: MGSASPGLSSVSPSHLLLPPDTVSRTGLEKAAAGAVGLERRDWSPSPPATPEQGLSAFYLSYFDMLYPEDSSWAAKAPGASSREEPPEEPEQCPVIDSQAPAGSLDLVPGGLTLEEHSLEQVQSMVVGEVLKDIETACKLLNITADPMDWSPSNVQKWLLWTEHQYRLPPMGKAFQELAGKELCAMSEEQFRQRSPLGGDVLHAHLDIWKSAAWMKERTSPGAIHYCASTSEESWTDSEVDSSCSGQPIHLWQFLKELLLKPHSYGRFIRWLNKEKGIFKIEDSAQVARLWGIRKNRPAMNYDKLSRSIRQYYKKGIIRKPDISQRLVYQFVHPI
Conditions: protein: recombinant; tags: N-terminal GST; dsDNA, one strand shown. The procedure, abridged: as §1

Assay [15] concerns the target T10, ETV7 (Homo sapiens, UniProt Q9Y603 1-341).
T10 sequence: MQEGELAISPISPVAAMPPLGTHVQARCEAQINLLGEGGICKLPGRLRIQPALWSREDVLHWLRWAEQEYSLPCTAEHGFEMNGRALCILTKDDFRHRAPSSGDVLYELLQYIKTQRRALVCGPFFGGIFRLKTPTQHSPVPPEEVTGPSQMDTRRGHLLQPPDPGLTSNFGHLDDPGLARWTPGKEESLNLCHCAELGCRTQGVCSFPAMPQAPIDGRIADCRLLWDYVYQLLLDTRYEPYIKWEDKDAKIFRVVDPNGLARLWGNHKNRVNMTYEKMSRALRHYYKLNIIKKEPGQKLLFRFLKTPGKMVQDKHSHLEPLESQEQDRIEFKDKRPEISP
Particulars: protein: recombinant; tags: N-terminal GST; dsDNA, one strand shown. The procedure, abridged:
as §1

Assay [16] deals with T11, ELF5 (Homo sapiens, UniProt Q9UKW6-2 1-255).
T11 sequence: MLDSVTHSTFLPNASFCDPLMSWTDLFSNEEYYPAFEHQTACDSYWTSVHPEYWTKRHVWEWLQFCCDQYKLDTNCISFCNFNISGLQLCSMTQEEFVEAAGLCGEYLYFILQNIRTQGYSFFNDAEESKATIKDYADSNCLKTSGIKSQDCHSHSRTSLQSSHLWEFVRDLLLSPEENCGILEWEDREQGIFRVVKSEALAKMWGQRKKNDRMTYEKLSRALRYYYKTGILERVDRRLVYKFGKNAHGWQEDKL
Particulars: protein: recombinant; tags: N-terminal GST; dsDNA, one strand shown. The procedure, abridged: as §1

For assay [17], the target named is T12, ETV3 (Homo sapiens, UniProt P41162-2 1-143).
T12 sequence: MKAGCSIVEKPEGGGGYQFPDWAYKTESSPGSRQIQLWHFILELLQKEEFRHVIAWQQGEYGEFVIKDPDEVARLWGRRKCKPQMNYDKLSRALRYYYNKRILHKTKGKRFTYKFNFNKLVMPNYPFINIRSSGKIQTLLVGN
Conditions: protein: recombinant; tags: N-terminal GST; dsDNA, one strand shown. The procedure, abridged: as §1

The target in assay [18] is ETV6 (Homo sapiens, UniProt P41212 1-452). Conditions: protein: recombinant; tags: N-terminal GST; dsDNA, one strand shown. The procedure, abridged:
as §1

ETV5, sequence (P41161 whole entry): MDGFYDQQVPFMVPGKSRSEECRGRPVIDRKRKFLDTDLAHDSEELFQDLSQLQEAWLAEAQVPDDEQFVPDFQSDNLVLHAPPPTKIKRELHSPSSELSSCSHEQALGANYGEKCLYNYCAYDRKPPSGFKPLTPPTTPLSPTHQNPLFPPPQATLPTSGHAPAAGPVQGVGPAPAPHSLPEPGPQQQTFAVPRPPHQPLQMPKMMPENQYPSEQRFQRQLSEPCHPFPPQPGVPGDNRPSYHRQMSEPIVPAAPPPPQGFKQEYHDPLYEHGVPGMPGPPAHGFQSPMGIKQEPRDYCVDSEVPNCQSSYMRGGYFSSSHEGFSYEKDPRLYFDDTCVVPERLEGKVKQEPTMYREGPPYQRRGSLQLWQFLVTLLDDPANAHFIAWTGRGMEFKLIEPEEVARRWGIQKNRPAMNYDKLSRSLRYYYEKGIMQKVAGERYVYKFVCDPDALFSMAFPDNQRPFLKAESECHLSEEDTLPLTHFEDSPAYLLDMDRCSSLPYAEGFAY
ELF4, sequence (Q99607 whole entry): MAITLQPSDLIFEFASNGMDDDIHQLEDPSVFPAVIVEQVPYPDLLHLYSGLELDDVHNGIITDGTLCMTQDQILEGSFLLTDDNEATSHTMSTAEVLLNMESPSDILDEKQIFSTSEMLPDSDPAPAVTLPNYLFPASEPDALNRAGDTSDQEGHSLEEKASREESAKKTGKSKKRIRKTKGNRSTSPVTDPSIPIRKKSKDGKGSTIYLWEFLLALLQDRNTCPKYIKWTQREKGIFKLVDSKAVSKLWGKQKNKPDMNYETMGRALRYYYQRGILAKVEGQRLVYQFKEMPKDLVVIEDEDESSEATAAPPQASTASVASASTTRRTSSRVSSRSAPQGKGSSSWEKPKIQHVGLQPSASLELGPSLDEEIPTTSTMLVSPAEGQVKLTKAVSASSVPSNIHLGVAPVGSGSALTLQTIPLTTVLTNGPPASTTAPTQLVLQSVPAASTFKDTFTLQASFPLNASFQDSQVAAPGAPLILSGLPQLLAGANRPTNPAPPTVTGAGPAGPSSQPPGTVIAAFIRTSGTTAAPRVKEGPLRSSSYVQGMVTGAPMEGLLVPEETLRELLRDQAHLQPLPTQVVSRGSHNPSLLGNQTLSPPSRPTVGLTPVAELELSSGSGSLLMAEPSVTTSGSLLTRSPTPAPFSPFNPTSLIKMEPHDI
ETV6, sequence (P41212 whole entry): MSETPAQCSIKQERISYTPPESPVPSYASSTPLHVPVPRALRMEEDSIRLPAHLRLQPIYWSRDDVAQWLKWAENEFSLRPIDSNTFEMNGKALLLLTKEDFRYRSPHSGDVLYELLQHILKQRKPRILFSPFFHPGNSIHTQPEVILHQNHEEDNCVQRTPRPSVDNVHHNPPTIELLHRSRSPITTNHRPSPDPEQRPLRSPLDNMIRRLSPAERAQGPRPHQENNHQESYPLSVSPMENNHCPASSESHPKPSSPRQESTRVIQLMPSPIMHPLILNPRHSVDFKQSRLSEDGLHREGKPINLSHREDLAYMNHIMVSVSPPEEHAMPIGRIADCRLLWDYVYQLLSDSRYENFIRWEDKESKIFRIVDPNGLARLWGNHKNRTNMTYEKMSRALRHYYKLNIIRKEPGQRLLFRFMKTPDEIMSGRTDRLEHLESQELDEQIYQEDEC
CRX, sequence (O43186 whole entry): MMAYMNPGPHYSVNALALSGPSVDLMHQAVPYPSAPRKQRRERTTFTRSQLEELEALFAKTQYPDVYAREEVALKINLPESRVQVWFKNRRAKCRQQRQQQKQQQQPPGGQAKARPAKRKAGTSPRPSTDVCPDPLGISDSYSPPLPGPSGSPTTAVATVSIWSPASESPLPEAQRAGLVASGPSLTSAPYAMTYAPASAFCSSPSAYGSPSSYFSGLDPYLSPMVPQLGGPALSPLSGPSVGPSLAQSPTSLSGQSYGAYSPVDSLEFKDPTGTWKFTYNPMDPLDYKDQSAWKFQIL
ETV1, sequence (P50549 whole entry): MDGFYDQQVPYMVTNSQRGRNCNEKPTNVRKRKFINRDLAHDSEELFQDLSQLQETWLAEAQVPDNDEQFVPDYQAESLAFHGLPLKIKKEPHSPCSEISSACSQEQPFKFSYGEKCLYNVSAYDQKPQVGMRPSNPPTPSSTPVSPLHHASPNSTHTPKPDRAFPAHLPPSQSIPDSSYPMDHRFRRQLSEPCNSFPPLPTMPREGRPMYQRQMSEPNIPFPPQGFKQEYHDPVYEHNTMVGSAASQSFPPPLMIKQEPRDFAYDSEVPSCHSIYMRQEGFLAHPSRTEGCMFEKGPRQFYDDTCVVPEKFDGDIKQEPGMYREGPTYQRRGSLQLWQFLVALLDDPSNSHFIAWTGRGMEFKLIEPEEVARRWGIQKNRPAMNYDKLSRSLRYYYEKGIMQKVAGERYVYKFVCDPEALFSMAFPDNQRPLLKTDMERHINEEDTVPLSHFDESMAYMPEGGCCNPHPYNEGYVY

Turning to TGTTCC, the binding signal in assay [1] is 1.69 fold enrichment (6-mer frequency, TF over GST control); in assay [2], 1.71 fold enrichment (6-mer frequency, TF over GST control); in [3], 1.85 fold enrichment (6-mer frequency, TF over GST control); in assay [4], 2 fold enrichment (6-mer frequency, TF over GST control); in assay [5] it was 1.64 fold enrichment (6-mer frequency, TF over GST control); in [6], 1.49 fold enrichment (6-mer frequency, TF over GST control). In addition, the binding signal was 1.78 fold enrichment (6-mer frequency, TF over GST control) in assay [7]; 1.6 fold enrichment (6-mer frequency, TF over GST control) in [8]; 1.21 fold enrichment (6-mer frequency, TF over GST control) in assay [9]; 1.86 fold enrichment (6-mer frequency, TF over GST control) in assay [10]; 1.75 fold enrichment (6-mer frequency, TF over GST control) in [11]; 1.62 fold enrichment (6-mer frequency, TF over GST control) in assay [12]. The binding signal in assay [13] was 1.75 fold enrichment (6-mer frequency, TF over GST control); in assay [14], 2.03 fold enrichment (6-mer frequency, TF over GST control); in assay [15] it was 1.68 fold enrichment (6-mer frequency, TF over GST control); in [16], 2.3 fold enrichment (6-mer frequency, TF over GST control); in [17], 1.85 fold enrichment (6-mer frequency, TF over GST control); in assay [18] it was 1.69 fold enrichment (6-mer frequency, TF over GST control).
